Most compounds without a hit are left out; they make up all but 7% or so of the library.
HP1b chromo inh: HP1-beta chromodomain-methylated histone interaction inhibition | P83916 | AlphaScreen HP1-beta / biotin-H3K9me3 peptide binding | Potency, µM (doses to about 114 µM), usual class: inhibitors | actives 0.56% (n = 390,000); also: nearly all actives have a fitted effect of over 70% in size
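AlphaScreen: HP1-beta (50 nM) preformed 30 min with biotin-H3(1-18)K9me3 peptide (50 nM) in PBS pH 7.4, 0.01% Tween-20. Compound added for 30 min at RT, then streptavidin donor/nickel chelate acceptor beads (10 ug/mL) for 30 min.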
PLK1 PBD inh: inhibitors of human PLK1 polo-box domain binding; P53350; Plk1 PBD binding of FITC phosphopeptide, fluorescence polarization; Potency, µM, usual class: inhibitors; actives 2.8% (n = 360,000); also: series mostly up to about 57 µM; nearly all actives have a fitted effect of over 65% in size
JMJD2A Tudor inh: blocks the human JMJD2A Tudor domain | O75164 | AlphaScreen JMJD2A-Tudor / H3K4me3 peptide binding | Potency, µM (top dose mostly 114 µM), usual class: inhibitors | actives 4.4% (n = 390,000) | AID 504339; also: nearly all actives have a fitted effect of over 50% in size
Target sequence (O75164 whole entry, looked up, the tested form may be a part): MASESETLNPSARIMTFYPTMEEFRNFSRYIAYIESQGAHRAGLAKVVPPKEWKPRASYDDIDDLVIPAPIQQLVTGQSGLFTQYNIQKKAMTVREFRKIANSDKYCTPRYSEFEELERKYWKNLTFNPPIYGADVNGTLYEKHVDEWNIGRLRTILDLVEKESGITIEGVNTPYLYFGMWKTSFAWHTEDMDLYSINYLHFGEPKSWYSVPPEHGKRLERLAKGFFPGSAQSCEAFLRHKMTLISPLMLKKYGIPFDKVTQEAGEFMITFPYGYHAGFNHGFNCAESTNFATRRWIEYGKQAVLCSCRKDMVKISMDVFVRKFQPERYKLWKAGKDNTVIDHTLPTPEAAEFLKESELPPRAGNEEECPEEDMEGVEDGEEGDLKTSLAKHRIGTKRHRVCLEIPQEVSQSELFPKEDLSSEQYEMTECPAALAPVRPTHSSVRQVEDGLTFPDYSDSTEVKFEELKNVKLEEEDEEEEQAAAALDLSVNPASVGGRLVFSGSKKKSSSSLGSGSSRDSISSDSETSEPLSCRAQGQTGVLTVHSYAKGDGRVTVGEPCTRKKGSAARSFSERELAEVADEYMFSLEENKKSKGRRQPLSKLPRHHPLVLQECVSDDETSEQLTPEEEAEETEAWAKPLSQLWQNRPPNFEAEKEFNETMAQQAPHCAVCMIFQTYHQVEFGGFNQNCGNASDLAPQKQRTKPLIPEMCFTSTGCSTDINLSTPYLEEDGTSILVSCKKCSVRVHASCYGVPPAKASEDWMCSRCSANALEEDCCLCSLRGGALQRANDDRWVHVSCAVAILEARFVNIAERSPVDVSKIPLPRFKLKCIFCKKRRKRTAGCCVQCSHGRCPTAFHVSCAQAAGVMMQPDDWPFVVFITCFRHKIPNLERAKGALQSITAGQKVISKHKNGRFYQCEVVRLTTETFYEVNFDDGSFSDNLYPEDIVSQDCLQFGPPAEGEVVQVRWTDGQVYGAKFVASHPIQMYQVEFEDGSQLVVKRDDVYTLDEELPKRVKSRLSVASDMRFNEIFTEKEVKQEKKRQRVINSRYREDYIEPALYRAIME
PI5P4K alpha inh: PI5P4K alpha (human) kinase inhibition; P48426; PI5P4Kalpha enzyme, ADP-Glo luminescence, 60 min; active compounds read low; max response, %; actives 1.2% (n = 330,000); AID 652105; active = max response of -50% or lower; inconclusive = between -30% and -50%; inactive = -30% or higher; also: value at the top dose of about 77 µM
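qHTS, 1536-well: enzyme/substrate mix, compound by pin tool, 5 microM ATP final; RT 60 min; ADP-Glo reagents 1 (45 min) then 2 (30 min); luminescence.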
BAZ2B block: blocks human BAZ2B. Q9UIF8. AlphaScreen BAZ2B-H3K14Ac peptide displacement. Potency, µM (series often up to 114 µM), hits mostly inhibitors. actives 4.4% (n = 360,000); also: nearly all actives have a fitted effect of over 60% in size
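AlphaScreen luminescence quantifies BAZ2B engagement of H3K14Ac peptide; the protein and biotinylated peptide are both at 50 nM final, buffer PBS pH 7.4 with 0.01% Tween-20, all steps at room temperature.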
GCN5L2 inh: blocks human GCN5L2 histone acetyltransferase; actives 0.21% (n = 390,000); AID 504327; Potency, µM (doses to about 58.9 µM), actives largely listed as inhibitors; GCN5L2 HAT assay, ThioGlo1 CoA-SH fluorescence
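GCN5L2 (20nM final) in 50mM HEPES, 0.1mM EDTA pH 7.5, 0.01% Tween-20 was preincubated 15 min at room temperature with compound, then given ThioGlo1 (50uM), H3(1-25) peptide (75uM) and acetyl-CoA (70uM); CoA-thiol fluorescence (Ex340/Em540) was read at 0 and 20 min.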
Each line names hits and unclear results; the compound was inactive in the other large screens. Unless noted, calls follow the shape of the dose curve; as a rule, active = well fitted curve in the direction sought with a large enough effect; inconclusive = small, poorly fitted or top-dose-only effect, or another doubt; inactive = no such curve, though single readings can be large; an effect the other way counts as inactive or inconclusive.

COc1cc(OC)c(C2Nc3cccc4cccc(c34)N2)c(OC)c1	HP1b chromo inh inconclusive, JMJD2A Tudor inh 50µM, BAZ2B block 35µM
Cc1nc(-c2ccccn2)nc(SCC(=O)c2ccccc2)c1Cl	PLK1 PBD inh inconclusive
Cc1ccc(NC(=O)CCN2C(=O)c3ccccc3Sc3ncccc32)c(Cl)c1	none (no result: PLK1 PBD inh, PI5P4K alpha inh)
Cc1ccc(SCc2nc(-c3ccccc3)no2)cc1	none
CCCCOc1ccc(C(=O)NCC(=O)NCC(c2ccc(F)cc2)N2CCOCC2)cc1 (centres undefined)	none
Cc1cc(C)nc(/N=C2/NC(=O)CS2)n1	PLK1 PBD inh inconclusive, JMJD2A Tudor inh 22µM, BAZ2B block inconclusive (no result: PI5P4K alpha inh)
O=C(COc1ccccc1/C=C\c1nc(O)c([N+](=O)[O-])c(=O)[nH]1)Nc1ccccc1	PI5P4K alpha inh -55, BAZ2B block inconclusive
COc1cc2c3nnc(-c4ccccc4)c-3cn(Cc3ccccc3F)c2cc1OC	PLK1 PBD inh 21µM
O=C(Nc1nc(-c2ccco2)c(-c2ccco2)s1)C1CCC1	HP1b chromo inh 50µM, JMJD2A Tudor inh 40µM, PI5P4K alpha inh inconclusive, BAZ2B block 32µM
CCCCCn1c(=O)[nH]c2cc(C(=O)NCc3ccc(F)cc3)ccc2c1=O	none (no result: PLK1 PBD inh, PI5P4K alpha inh)
CCSC(=Nc1ccccc1)N1CCOCC1	none (no result: BAZ2B block, GCN5L2 inh)
CCC(=O)Oc1ccc2c(c1)O/C(=C\c1ccco1)C2=O	HP1b chromo inh inconclusive, PLK1 PBD inh inconclusive, PI5P4K alpha inh -65, BAZ2B block inconclusive
COc1cc2c(cc1NC(=O)c1ccccc1C)n(C)c(=O)n2C	BAZ2B block 50µM (no result: PLK1 PBD inh, PI5P4K alpha inh)
Cc1ccc(Oc2ccc(-c3nc(N)nc(N)n3)cc2)cc1	none
O=c1cc(-c2ccccc2Cl)oc2c([N+](=O)[O-])c(O)cc(O)c12	PI5P4K alpha inh -96, BAZ2B block inconclusive
Cc1ccc(NCCC(=O)c2cccs2)cc1	JMJD2A Tudor inh 50µM, BAZ2B block inconclusive
O=C(Nc1ncc([N+](=O)[O-])s1)c1cccs1	none
Cc1ccc2cc(CCNC(=O)c3ccc4c(c3)OCO4)c(=O)[nH]c2c1C	none
COc1ccc(CCNC(=O)c2ccn[nH]2)cc1OC	PLK1 PBD inh 3µM, JMJD2A Tudor inh inconclusive, PI5P4K alpha inh inconclusive
CN(CC(=O)Nc1cccc(F)c1)C(=O)/C=C/c1cc(Br)ccc1OC(F)F	none
O=C(Nc1nnc(-c2cccs2)o1)C1CC1	JMJD2A Tudor inh 50µM, BAZ2B block inconclusive
CCn1cc(C(=O)O)c(=O)c2cnc(N3CCN(C(=S)NC(=O)c4ccc(Br)cc4)CC3)nc21	PLK1 PBD inh inconclusive, JMJD2A Tudor inh 56µM
COc1cc(CCC(=O)Nc2c(C(=O)N3CCN(c4ccccc4)CC3)oc3ccccc23)on1	JMJD2A Tudor inh inconclusive, BAZ2B block inconclusive
COc1ccc(NC(=O)C[C@@H]2C(=O)N(c3ccc(OC)cc3)CC2(C)C)cc1	none (no result: HP1b chromo inh, JMJD2A Tudor inh, BAZ2B block, GCN5L2 inh)
COc1ccc(S(=O)(=O)N2CCC(C(=O)Nc3ccccc3N3CCCCC3)CC2)cc1OC	none
COc1ccc(C(=O)NCCS(=O)(=O)NC(C)c2ccccc2)cc1 (centres undefined)	none
O=c1c2c3c(sc2n(CCN2CCCCC2)c(=O)n1Cc1ccco1)CCCCC3	JMJD2A Tudor inh inconclusive (no result: PI5P4K alpha inh)
Cc1ccc(SCc2nc(-c3ccncc3)no2)cc1	PLK1 PBD inh 3µM, JMJD2A Tudor inh inconclusive, PI5P4K alpha inh inconclusive
OC[C@H]1OC(O)[C@@H](O)[C@@H](O)[C@@H]1O (some centres undefined)	none
CC1CC(C)CN(S(=O)(=O)c2ccc3c(c2)CCN3C(=O)CCC(=O)O)C1 (centres undefined)	none
COc1ccc(/C=C2\N=C(c3ccccc3)N(c3ccc(C(=O)O)cc3)C2=O)cc1OC	none
O=C(CC1C(=O)NCCN1Cc1ccccc1C(F)(F)F)NCCn1cccn1 (centres undefined)	GCN5L2 inh inconclusive
COc1cc(C(=O)NC2CCCc3ccccc32)cc(OC)c1OC (centres undefined)	none
CCSc1nc(-c2ccccc2)cc(=O)[nH]1	none
CC(=O)Oc1ccccc1Cn1c(C)c(C(=O)NCc2cccc([N+](=O)[O-])c2)sc1=O	none (no result: HP1b chromo inh, JMJD2A Tudor inh, BAZ2B block, GCN5L2 inh)
Brc1cccc(C2Nc3cccc4cccc(c34)N2)c1	PLK1 PBD inh inconclusive, BAZ2B block inconclusive
CCN(CC)CCNC(=O)c1ccc(Cl)c(S(=O)(=O)Nc2ccccc2OC)c1	PLK1 PBD inh 23.8µM

Compound activity: PubChem, National Center for Advancing Translational Sciences (NCATS)
